Calls of active or inactive are those of the source. Rule for the calls: active = hit-call score of the fitted dose curve at least 0.9, where 1 is the maximum; inactive = score below 0.9.

This experiment can be described thus: UKN5_HCS_SBAD2_cell_viability: Viability Assessment in the University of Konstanz (UKN) Leist Lab Neurite Outgrowth Assay in human iPSC-derived immature Dorsal Root Ganglia Neurons (UKN5) (AID 2284056). The method, boiled down: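 iPSC-derived immature peripheral neurons (SBAD2) seeded on Matrigel with CHIR99021, SU5402 and DAPT, dosed 1 h later for 24 h. Viability from Hoechst H-33342 and calcein-AM live staining, high-content imaging; bidirectional fit versus DMSO.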

Consider `CN1CCC[C@H]1c1cccnc1`, for which the compound was classed as inactive.

Turning to `CC1=C(/C=C/C(C)=C/C=C/C(C)=C/C(=O)O)C(C)(C)CCC1`, the call was inactive.

(Values after PubChem BioAssay (EPA / NIEHS).)
